Test results taken from PubChem BioAssay AID1159580 (chemical genetic matrix, 2015).
In all, about 5,500 compounds went through this assay and about 2,000 (36%) were called active. About 18% were inconclusive and are not listed. Cut-off read from the data, not from the text of the source: active = normalized growth mostly below about 0.91 (no sharp cut-off); inconclusive = no clear call, values can overlap the other calls; inactive = mostly above about 0.92. Some of the results follow.

Experiment: chemical genetic growth profiling, strain panel (AID 1159580);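 note: tested at 20 µM; growth read once vehicle control cultures reached saturation at 30 °C; 1 = growth at the plate median or of vehicle wells; lower values mean less growth of the strain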
Settings: S. cerevisiae deletion strains, growth OD

Measured: normalized growth

O=C(/C=C/c1ccccc1)O[C@H]1C[C@@H](O)[C@]2(O)C=CO[C@@H](O[C@@H]3O[C@H](CO)[C@@H](O)[C@H](O)[C@H]3O)[C@H]12
inactive: locus YAL021C, strain ccr4, active compounds read low 0.996 | locus YAL026C, strain drs2, active compounds read low 1.03 | locus YAL030W, strain snc1, active compounds read low 1.03 | locus YBL061C, strain skt5, active compounds read low 1.02 | locus YBR009C, strain hhf1, active compounds read low 1.05 | locus YBR023C, strain chs3, active compounds read low 1.02 | locus YBR171W, strain sec66, active compounds read low 1.03 | locus YBR231C, strain swc5, active compounds read low 1.03 | locus YBR279W, strain paf1, active compounds read low 1.02 | locus YCL011C, strain gbp2, active compounds read low 1.02 | locus YCL016C, strain dcc1, active compounds read low 1.03 | locus YCL061C, strain MRC1, active compounds read low 1.02 | locus YCL069W, strain vba3, active compounds read low 1.03 | locus YCR088W, strain abp1, active compounds read low 1.02 | locus YDL005C, strain med2, active compounds read low 1.02 | locus YDL040C, strain nat1, active compounds read low 1.03 | locus YDR001C, strain nth1, active compounds read low 1.02 | locus YDR069C, strain doa4, active compounds read low 1.03 | locus YDR137W, strain rgp1, active compounds read low 1.03 | locus YDR159W, strain sac3, active compounds read low 1.05 | locus YDR195W, strain ref2 1.01 | locus YDR297W, strain sur2, active compounds read low 1.02 | locus YDR334W, strain swr1, active compounds read low 1.03 | locus YDR335W, strain msn5, active compounds read low 1.02 | locus YDR392W, strain spt3, active compounds read low 0.927 | locus YEL003W, strain gim4, active compounds read low 1.03 | locus YEL037C, strain rad23, active compounds read low 1.02 | locus YEL061C, strain CIN8 (second series), active compounds read low 1.01 | locus YER015W, strain faa2, active compounds read low 1.02 | locus YER016W, strain bim1, active compounds read low 1.03 | locus YER111C, strain swi4, active compounds read low 1.03 | locus YER155C, strain BEM2 (second series), active compounds read low 1.04 | locus YFR010W, strain ubp6, active compounds read low 1.03 | locus YGL167C, strain pmr1, active compounds read low 1.02 | locus YGL173C, strain kem1, active compounds read low 1.03 | locus YGL227W, strain vid30, active compounds read low 1.03 | locus YGL240W, strain doc1, active compounds read low 1.04 | locus YGL253W, strain hxk2, active compounds read low 1.03 | locus YHR013C, strain ard1, active compounds read low 0.995 | locus YHR027C, strain rpn1, active compounds read low 1.03 | locus YHR030C, strain SLT2, active compounds read low 0.902 | locus YHR079C, strain IRE1, active compounds read low 0.939 | locus YHR142W, strain chs7, active compounds read low 0.998 | locus YJL092W, strain hpr5, active compounds read low 1.02 | locus YJL095W, strain BCK1 (second series), active compounds read low 1.03 | locus YJL095W, strain BCK1, active compounds read low 0.928 | locus YJL115W, strain asf1, active compounds read low 1.03 | locus YJL129C, strain trk1, active compounds read low 1.01 | locus YJL154C, strain vps35, active compounds read low 1.02 | locus YJL164C, strain tpk1, active compounds read low 1.01 | locus YJL166W, strain qcr8, active compounds read low 1.03 | locus YJL187C, strain SWE1, active compounds read low 1.02 | locus YJR066W, strain TOR1, active compounds read low 0.92 | locus YKL160W, strain elf1, active compounds read low 0.989 | locus YKR026C, strain gcn3, active compounds read low 1.03 | locus YKR091W, strain srl3, active compounds read low 1.02 | locus YLL001W, strain dnm1, active compounds read low 1.02 | locus YLL026W, active compounds read low 1.02 | locus YLL041C, strain sdh2, active compounds read low 1.02 | locus YLR027C, strain aat2, active compounds read low 1.02 | locus YLR113W, strain HOG1, active compounds read low 0.878 | locus YLR221C, strain rsa3, active compounds read low 1 | locus YLR258W, strain gsy2, active compounds read low 1.05 | locus YLR262C, strain YPT6 (second series), active compounds read low 1.04 | locus YLR320W, strain mms22, active compounds read low 1.02 | locus YLR342W, strain FKS1, active compounds read low 1.02 | locus YLR357W, strain rsc2, active compounds read low 1.02 | locus YLR370C, strain arc18, active compounds read low 1.02 | locus YLR384C, strain iki3, active compounds read low 1.03 | locus YML120C, strain ndi1, active compounds read low 0.999 | locus YMR058W, strain fet3, active compounds read low 1.02 | locus YMR125W, strain sto1, active compounds read low 1.03 | locus YMR129W, active compounds read low 1.02 | locus YMR205C, strain PFK2, active compounds read low 1.06 | locus YMR231W, strain pep5, active compounds read low 1.03 | locus YNL071W, strain lat1, active compounds read low 1.02 | locus YNL183C, strain NPR1, active compounds read low 0.951 | locus YNL209W, strain ssb2, active compounds read low 1.02 | locus YNL248C, strain rpa49, active compounds read low 0.992 | locus YNL322C, strain KRE1 (second series), active compounds read low 1.03 | locus YNR049C, strain mso1, active compounds read low 1.03 | locus YOR001W, strain rrp6, active compounds read low 1 | locus YOR070C, strain gyp1, active compounds read low 1.03 | locus YOR080W, strain dia2, active compounds read low 1.03 | locus YOR083W, strain WHI5, active compounds read low 0.986 | locus YOR106W, strain vam3, active compounds read low 1.01 | locus YOR231W, strain MKK1, active compounds read low 0.938 | locus YOR265W, strain rbl2, active compounds read low 1.02 | locus YOR270C, strain vph1, active compounds read low 1.03 | locus YOR290C, strain snf2, active compounds read low 0.969 | locus YPL051W, strain arl3, active compounds read low 1.01 | locus YPL078C, strain atp4, active compounds read low 0.996 | locus YPL106C, strain sse1, active compounds read low 1.04 | locus YPL240C, strain hsp82, active compounds read low 1.02 | locus YPL256C, strain CLN2, active compounds read low 0.943

CCCC[N+]1(C)C2CC(OC(=O)[C@H](CO)c3ccccc3)CC1C1OC12 (some centres not stated)
inactive: locus YAL013W, strain DEP1, active compounds read low 1 | locus YAL040C, strain CLN3, active compounds read low 1.05 | locus YCL061C, strain MRC1 (second series), active compounds read low 0.996 | locus YDR150W, strain NUM1, active compounds read low 1 | locus YDR363W, strain ESC2, active compounds read low 0.999 | locus YER002W, strain NOP16, active compounds read low 1.01 | locus YGR078C, strain PAC10, active compounds read low 0.989 | locus YGR229C, strain SMI1, active compounds read low 1.02 | locus YMR307W, strain GAS1, active compounds read low 0.976 | locus YNL153C, strain GIM3, active compounds read low 0.987 | locus YNL175C, strain NOP13, active compounds read low 1.02 | locus YNL197C, strain WHI3, active compounds read low 0.989 | locus YNL224C, strain SQS1, active compounds read low 0.99 | locus YNL322C, strain KRE1, active compounds read low 0.998 | locus YOR083W, strain WHI5 (second series), active compounds read low 0.99 | locus YPL055C, strain LGE1, active compounds read low 0.987 | locus YPL241C, strain CIN2, active compounds read low 1
